# Inconclusive results are not listed. A number with no mark means an inactive call. Active and inactive are the calls of the source. Unless noted, calls follow the shape of the full dose curve.
# Tested on: not listed separately
# Assay: qHTS for Inhibitors of the Functional Ribonucleoprotein Complex (vRNP) of Lymphocytic Choriomeningitis Arenaviruses (LCMV): Viability assay - alamar blue signal for LCMV Primary Screen (AID 1347085; calls by dose curve; tested in HEK293 reporter line; also: nearly all actives have a fitted effect of over 80% in size)
# Conditions: alamar blue viability counter-screen, LCMV vRNP screen cells; series mostly up to 57.5 µM; activity change, negative = lower viability: at the top concentration
# % is scaled to controls: 0 for no effect and ±100 for the full control effect; potency is read from the fitted curve at half-maximal effect.
Structure (SMILES),"activity change, negative = lower viability",Potency
O=[N+]([O-])c1c(Cl)c(Cl)cc(Cl)c1Cl,5.47% [at 115 µM],–
O=C(Nc1ccncc1)C(=O)c1cn(Cc2ccc(Cl)cc2)c2ccccc12,–,0.0544 µM (active)
CC[N+]1(CCOC(=O)C(O)(c2ccccc2)c2ccccc2)CCCCC1,8.33%,–
CC(=Cc1csc(C)n1)[C@@H]1C[C@H]2O[C@]2(C)CCC[C@H](C)[C@@H](O)[C@@H](C)C(=O)C(C)(C)[C@@H](O)CC(=O)O1,-109%,–
CCOC(=O)Nc1ccc(NCc2ccc(F)cc2)cc1N,–,1.37 µM (active)
COc1ccc2c(c1)[C@]13CCCCC1C(C2)N(C)CC3 (stereo not given in full),-18.8%,–
CCCCCCCCCC(CC)c1ccc(S(=O)(=O)O)cc1 (stereo not given),24.9% [at 115 µM],–
C[C@@]12OC(=O)[C@]1([C@@H](O)[C@@H]1C=CCCC1)NC(=O)[C@H]2CCCl,–,24.3 µM (active)
N#C[C@H](O[C@@H]1O[C@H](CO[C@@H]2O[C@H](CO)[C@H](O)[C@H](O)[C@H]2O)[C@H](O)[C@H](O)[C@H]1O)c1ccccc1,–,38.5 µM (active)
CC[C@@H]1[C@@H](C)O[C@@](O)([C@@H](C)[C@H](O)[C@H](C)[C@H]2OC(=O)C=CC=C[C@@H](C)[C@@H]([C@@H](C)[C@@H](O)[C@H](C)[C@@]3(O)C[C@H](O[C@H]4C[C@H](O)[C@H](O)[C@H](C)O4)[C@H](CC)[C@@H](C)O3)OC(=O)C=CC=C[C@@H]2C)C[C@H]1O[C@H]1C[C@H](O)[C@H](O)[C@H](C)O1,–,38.5 µM (active)
CC(C)[C@H]1C(=O)N[C@H](CO)Cc2c[nH]c3cccc(c23)N1C,–,10.9 µM (active)
Oc1ccc2c3c1O[C@H]1[C@@H](O)C=C[C@H]4[C@@H](C2)NCC[C@@]341,0.485% [at 115 µM],–
N=c1c2c(-c3ccccc3)c(-c3ccccc3)n(Cc3ccccc3)c2ncn1C1CCC(O)CC1 (stereo not given),–,0.544 µM (active)
COc1cc([C@@H]2c3cc4c(cc3[C@@H](O)C3COC(=O)C32)OCO4)cc(OC)c1O (stereo not given in full),–,0.172 µM (active)
O=S(=O)(CC1CS1)c1ccc(Oc2ccccc2)cc1 (stereo not given),10.1%,–
CN(C)NC(=O)CCC(=O)O,-12.8%,–
CS(=O)(=O)c1ccc(C(=O)C2C(=O)CCCC2=O)c([N+](=O)[O-])c1,-7.44% [at 115 µM],–

# Target: Nucleoprotein (Lymphocytic choriomeningitis virus (strain Armstrong)) (UniProt P09992)
# Assay: qHTS for Inhibitors of the Functional Ribonucleoprotein Complex (vRNP) of Lymphocytic Choriomeningitis Arenaviruses (LCMV): LCMV Primary Screen - GLuc reporter signal (AID 1347086); also: nearly all actives have a fitted effect of over 70% in size
# Conditions: LCMV minigenome vRNP cell assay, Gaussia luciferase reporter; series mostly up to 57.5 µM; activity change, negative = inhibition: at the top concentration
# Chain of Nucleoprotein (Lymphocytic choriomeningitis virus (strain Armstrong)) (P09992 whole entry, looked up): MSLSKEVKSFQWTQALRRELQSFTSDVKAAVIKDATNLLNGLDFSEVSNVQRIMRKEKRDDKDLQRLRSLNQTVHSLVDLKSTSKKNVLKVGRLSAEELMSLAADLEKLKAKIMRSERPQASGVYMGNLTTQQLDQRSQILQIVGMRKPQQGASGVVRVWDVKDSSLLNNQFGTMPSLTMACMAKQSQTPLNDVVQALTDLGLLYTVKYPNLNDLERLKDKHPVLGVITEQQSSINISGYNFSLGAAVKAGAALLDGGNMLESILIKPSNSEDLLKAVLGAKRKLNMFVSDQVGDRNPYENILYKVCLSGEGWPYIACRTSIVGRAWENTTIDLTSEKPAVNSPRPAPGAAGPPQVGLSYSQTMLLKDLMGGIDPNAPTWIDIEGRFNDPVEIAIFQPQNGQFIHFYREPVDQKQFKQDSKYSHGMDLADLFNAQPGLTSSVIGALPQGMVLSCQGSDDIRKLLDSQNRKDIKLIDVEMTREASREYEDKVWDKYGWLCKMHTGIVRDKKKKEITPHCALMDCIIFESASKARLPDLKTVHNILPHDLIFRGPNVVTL
Structure (SMILES),"activity change, negative = inhibition",Potency
O=C(N[C@@H](COc1ccc2[nH]c(=O)[nH]c2c1)c1ccccc1)c1cccn(Cc2ccc(F)c(F)c2)c1=O,16.7%,–
O=C(Oc1ccc([N+](=O)[O-])cc1)N1CCN(Cc2cccc(Oc3ccccc3)c2)CC1,–,6.85 µM (active)
CC(C)(O)C=CC(=O)[C@](C)(O)[C@H]1[C@H](O)C[C@]2(C)[C@@H]3CC=C4[C@@H](C=C(O)C(=O)C4(C)C)[C@]3(C)C(=O)C[C@@]12C,–,10.9 µM (active)
Clc1ccccc1C(c1ccccc1)(c1ccccc1)n1cccn1,14.1%,–
CC(C)[C@]12O[C@@H]1[C@@H]1O[C@]13[C@]1(O[C@H]1C[C@@H]1C4=C(CC[C@@]13C)C(=O)OC4)[C@H]2O,-66.3%,–
c1cc2c(cc1[C@H]1OC[C@H]3[C@H]1CO[C@H]3c1ccc3c(c1)OCO3)OCO2,5.32%,–
O=C(O)CC[N+](=O)[O-],–,inactive
COc1ccc(CC2NCCc3cc(OC)c(OC)cc32)cc1OC (stereo not given),-27.3%,–
C[C@@H]1CC[C@@]2(OC1)O[C@H]1C[C@H]3[C@@H]4CC=C5C[C@@H](O[C@@H]6O[C@H](CO)[C@@H](O[C@@H]7O[C@@H](C)[C@H](O)[C@@H](O)[C@@H]7O)[C@H](O)[C@@H]6O[C@@H]6O[C@@H](C)[C@H](O)[C@@H](O)[C@@H]6O)CC[C@]5(C)[C@@H]4CC[C@]3(C)[C@@H]1[C@H]2C,6.28%,–
CC(N[C@H]1C[C@H]1c1ccccc1)c1ccc2c(c1)OCCO2 (stereo not given in full),1.78%,–
O=[N+]([O-])c1c(Cl)c(Cl)cc(Cl)c1Cl,21.5% [at 115 µM],–
COc1ccc(N(C(=O)Oc2c(C)cccc2C)c2ccnc(Nc3ccc(N4CCN(C)CC4)cc3)n2)c(OC)c1,-75.1%,–
CC[N+]1(CCOC(=O)C(O)(c2ccccc2)c2ccccc2)CCCCC1,0.575%,–
CC(=Cc1csc(C)n1)[C@@H]1C[C@H]2O[C@]2(C)CCC[C@H](C)[C@@H](O)[C@@H](C)C(=O)C(C)(C)[C@@H](O)CC(=O)O1,-63.4%,–
CCOC(=O)Nc1ccc(NCc2ccc(F)cc2)cc1N,–,1.53 µM (active)
COc1ccc2c(c1)[C@]13CCCCC1C(C2)N(C)CC3 (stereo not given in full),118%,–
Nc1ccc(N=Nc2ccccc2)cc1,-25.5% [at 115 µM],–

Structure (SMILES),"activity change, negative = inhibition",Potency
CCCCCCCCCC(CC)c1ccc(S(=O)(=O)O)cc1 (stereo not given),43.3% [at 115 µM],–
c1cc2ccc3cccc4ccc(c1)c2c34,24.6% [at 115 µM],–
CO/C=C(/C(=O)OC)c1ccccc1Oc1cc(Oc2ccccc2C#N)ncn1,–,10 µM (active)
N#C[C@H](O[C@@H]1O[C@H](CO[C@@H]2O[C@H](CO)[C@H](O)[C@H](O)[C@H]2O)[C@H](O)[C@H](O)[C@H]1O)c1ccccc1,–,24.3 µM (active)
CC[C@@H]1[C@@H](C)O[C@@](O)([C@@H](C)[C@H](O)[C@H](C)[C@H]2OC(=O)C=CC=C[C@@H](C)[C@@H]([C@@H](C)[C@@H](O)[C@H](C)[C@@]3(O)C[C@H](O[C@H]4C[C@H](O)[C@H](O)[C@H](C)O4)[C@H](CC)[C@@H](C)O3)OC(=O)C=CC=C[C@@H]2C)C[C@H]1O[C@H]1C[C@H](O)[C@H](O)[C@H](C)O1,–,13.7 µM (active)
CC(C)[C@H]1C(=O)N[C@H](CO)Cc2c[nH]c3cccc(c23)N1C,4.17%,–
O=[N+]([O-])c1cc([N+](=O)[O-])c2ccccc2c1,-22.2% [at 115 µM],–
Oc1ccc2c3c1O[C@H]1[C@@H](O)C=C[C@H]4[C@@H](C2)NCC[C@@]341,-3.38% [at 115 µM],–
N=c1c2c(-c3ccccc3)c(-c3ccccc3)n(Cc3ccccc3)c2ncn1C1CCC(O)CC1 (stereo not given),–,1.72 µM (active)
CCOC(=O)c1c(C(C#N)=CN)c2ccc(Cl)c(Cl)c2n1C,-2.29%,–
COc1cc([C@@H]2c3cc4c(cc3[C@@H](O)C3COC(=O)C32)OCO4)cc(OC)c1O (stereo not given in full),–,0.153 µM (active)
O=S(=O)(CC1CS1)c1ccc(Oc2ccccc2)cc1 (stereo not given),14.1%,–
CC1=C(O)C(=O)C=C2C1=CC=C1[C@@]2(C)CC[C@@]2(C)[C@@H]3C[C@](C)(C(=O)O)CC[C@]3(C)CC[C@]12C,–,7.69 µM (active)
CN(C)NC(=O)CCC(=O)O,-1.67%,–
O=S(=O)(F)Cc1ccccc1,-43.7%,–
CS(=O)(=O)c1ccc(C(=O)C2C(=O)CCCC2=O)c([N+](=O)[O-])c1,-7.26% [at 115 µM],–
